Laboratory results taken from PubChem BioAssay (NCATS).
Inconclusive results are not listed. A number with no mark means an inactive call. Activity calls are given as the source filed them. The call rests on the fitted dose curve; in most records, active means well fitted cell-killing curve with a large enough effect; inconclusive means small, poorly fitted or top-dose-only effect; inactive means no such curve, though single readings can be large or run the other way.

assay: qHTS of pediatric cancer cell lines to identify multiple opportunities for drug repurposing: Primary screen for Rh41 cells (AID 1347108); details: Rh41 rhabdomyosarcoma viability, CellTiter-Glo luminescence, 48 h; series mostly up to 46 µM; activity change, negative = cytotoxic: at the top concentration; further: nearly all actives have a fitted effect of over 70% in size;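 on activity change, negative = cytotoxic: luminescence drop marks cytotoxic hits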
Procedure, shortened: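 Luminescence from CellTiter-Glo served as readout of metabolically active cells after 48 h compound exposure. Titrations: MIPE 11-point, from 0.78 nM; NPC 8-point, from 0.59 nM (final). Concentration-response curves came straight from the primary screen.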
Potency means the concentration at half of the fitted maximal effect.

Compound	activity change, negative = cytotoxic	Potency
CN1CCC(N(Cc2ccccc2)c2ccccc2)CC1	7.22%	
C=CCOC(Cn1ccnc1)c1ccc(Cl)cc1Cl (stereo not given)	2.04%	
CCS(=O)(=O)C(C)(C)S(=O)(=O)CC	-6.08%	
Oc1ccc([C@H]2CNCc3c2ccc(O)c3O)cc1O	7.57%	
CC(CC(C(N)=O)(c1ccccc1)c1ccccc1)N(C)C (stereo not given)	13.6%	
ClCCCN1CCN(c2cccc(Cl)c2)CC1	14.1%	
C1CN2CCC1CC2	31.3%	
O=C(N[C@H]1N=C(c2ccccc2F)c2cccc3c2N(CC3)C1=O)c1cc2ccccc2[nH]1	16.2%	
c1cc2c(c(N3CCNCC3)c1)OCCO2	19%	
CC(C(O)c1ccccc1)N(C)C/C=C/c1ccccc1 (stereo not given)	4.01%	
CC(C)(C)OC(=O)c1ncn2c1[C@@H]1CCCN1C(=O)c1c(Br)cccc1-2	16.2%	
CN(C)CCc1c[nH]c2cccc(O)c12	-4.36% [at 92.7 µM]	
CCCC(C)C1(CC)C(=O)N=C(S)NC1=O (stereo not given)	26.4%	
C[C@H](CN1CCOCC1)C(C(=O)N1CCCC1)(c1ccccc1)c1ccccc1		46.9 µM (active)
CC1=C2[C@H]3OC(=O)[C@@H](C)[C@@H]3CC[C@@]2(C)C=CC1=O	-1.48%	
CCC1(c2ccccc2)CCC(=O)NC1=O (stereo not given)	24.4%	
C[N+]1(CCC(C(N)=O)(c2ccccc2)c2ccccc2)CCCCC1	19.1%	
CCOC(=O)NC(C)(C)Cc1ccc(Cl)cc1	5.65%	

Compound	activity change, negative = cytotoxic	Potency
CCOC(=O)C(c1c(O)c2ccccc2oc1=O)c1c(O)c2ccccc2oc1=O	32.8%	
COc1ccc2[nH]cc(CCN(C(C)C)C(C)C)c2c1	-3.17% [at 92.7 µM]	
CN(C)CCc1c[nH]c2ccccc12	-16.3% [at 155 µM]	
Cc1c(Cl)c(=O)oc2cc(OP(=O)(OCCCl)OCCCl)ccc12	19.4%	
CC(=O)OC1(c2ccccc2)CCN(CCc2ccccc2)CC1		49.5 µM (active)
Cc1ccc(N=CN(C)C=Nc2ccc(C)cc2C)c(C)c1	19.9%	
O=C1CN2CCOC2(c2ccccc2Cl)c2cc(Cl)ccc2N1 (stereo not given)	17.3%	
COc1cc(CC#N)cc(OC)c1OC	29.7%	
CCOC(=O)NC(O)C(Cl)(Cl)Cl (stereo not given)	4.57%	
CN1C(=O)CN=C(c2ccccc2)c2cc(Cl)ccc21	-19.8%	
CN1C2CCC(C)(C)C1CC(OC(=O)C(O)(c1cccs1)c1cccs1)C2 (stereo not given)	10.1%	
CC(C)=CCN1CC[C@@]2(C)c3cc(O)ccc3C[C@@H]1[C@@H]2C	-14.2% [at 92.7 µM]	
CCN(CC)Cc1nccn1-c1ccc([N+](=O)[O-])cc1C(=O)c1ccccc1Cl	1.46%	
CCCC[N+]1(C)[C@@H]2CC(OC(=O)[C@H](CO)c3ccccc3)C[C@H]1[C@@H]1O[C@@H]12 (stereo not given in full)	9.59%	
CCC(OC(C)=O)C(CC(C)NC)(c1ccccc1)c1ccccc1 (stereo not given)		31 µM (active)
CC(Cc1ccc2c(c1)OCO2)NO (stereo not given)	3.77% [at 92.7 µM]	
C[C@@H]1CC[C@H]2[C@@H](C)C(=O)O[C@@H]3O[C@@]4(C)CC[C@@H]1[C@]32OO4	-2%	
